Bioassay records (PubChem)
IP6K1 inh = Primary qHTS assay for small molecule inhibitors of Inositol hexaphosphate kinase 1 (IP6K1) | IP6K1 kinase, ADP-Glo luminescence, 2 h; stronger effect = lower value | activity change, % (series mostly up to about 58 µM) | hit rate 0.81% among 140,000; in the data active means activity change below about -25%; further: on the % scale 0 is the no-effect control and ±100 the full control effect
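ADP-Glo luminescence measures ADP made by human IP6K1 during a 2 h RT reaction with ATP/IP6 (mix at 1.3 mM/130 uM); top library doses 57.5 and 19.1 uM final.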
HEK293 viab = GF-AFC viability counterscreen for inhibitors of alpha-synuclein gene (SNCA) expression | hit rate 0.12% among 150,000 | HEK-293-SNCA-luc viability, GF-AFC fluorescence, 24 h | Potency, µM (top dose mostly 57.1 µM), for inactives: top-dose activity change, negative = cytotoxicity, hits mostly cytotoxic | AID 1671193, 2021;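 further: potency means the concentration at half of the fitted maximal effect; 0% = DMSO-treated cells and -100% = medium-only wells without cells; nearly all actives have a fitted effect of over 30% in size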
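HEK-293-SNCA-luc cells (1500/well) plated 24 h, then exposed 24 h to a dilution series; GF-AFC added 30 min at 37C, fluorescence 405/540 nm; normalised to medium-only and DMSO wells, Hill fit.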
KDM5B inh = Primary screen for KDM5B Histone Demethylases FDH-coupled qHTS | hit rate 2.6% among 220,000 | KDM5B demethylase, FDH-coupled NADH fluorescence (FDH is formaldehyde dehydrogenase) | Lysine-specific demethylase 5B (Homo sapiens), Q9UGL1 | AID 1347165, 2019 | Potency, µM (doses to about 57.7 µM), actives largely listed as inhibitors; further: potency means the concentration at half of the fitted maximal effect; 0% is about no effect; nearly all actives have a fitted effect of over 70% in size
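Here, H3K4me3 peptide (12.5 µM in substrate mix) is demethylated by KDM5BΔAP, 200 nM final, after 10 min compound exposure. Formaldehyde product is coupled through FDH (0.25 U/mL in mix) to NADH fluorescence; 30-min ΔRFU feeds dose-response curves.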
SNCA expr inhib = Primary qHTS assay for inhibitors of alpha-synuclein gene (SNCA) expression | HEK-293 SNCA-luciferase knock-in, luminescence, 24 h | Potency, µM (series often up to 57.2 µM), for the others: at the top dose activity change, negative = inhibition, actives largely listed as inhibitors | hit rate 0.17% among 140,000 | AID 1671194, 2021;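 further: potency means the concentration at half of the fitted maximal effect; plate controls were DMSO cells for no effect and cell-free wells for full effect; nearly all actives have a fitted effect of over 45% in size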
Active calls of the source: *; i = inactive; ? = inconclusive; nt = not tested or not shown; ! = a repeat was not active; [ ] = remark or other dose. The list is not random: actives were taken first. Their share in the collection is about 2.8%. Unless noted, the call rests on the fitted dose curve; in most records, active means well fitted curve in the direction sought with a large enough effect; inconclusive means small, poorly fitted or top-dose-only effect, or another doubt; inactive means no such curve, though single readings can be large; an effect the other way counts as inactive or inconclusive.

SMILES	IP6K1 inh	HEK293 viab	KDM5B inh	SNCA expr inhib
COc1cccc(-c2nc(N3CCOCC3)cc3c2CN(CC2CC2)C3=O)c1OC	0.4	-0.8%[87.6 µM]	35.5µM*	-11.5%[87.6 µM]
CNc1ncccc1C(=O)N1CCc2nc(-c3cn[nH]c3)[nH]c2C1	-6.6	-0.4%	28.2µM*	-27.1%
Cc1ncc(C(=O)NCc2ccc3[nH]c(-c4ccccc4F)c(C)c3c2)c(C)n1	-4.1	-11.8%	20µM*	3.8%
Cc1noc(-c2cccs2)c1C(=O)NCCC(c1ccccc1)c1ccccc1	-19.7	-2.4%	35.5µM*	-20.9%
Cc1ccc2c(C(=O)Nc3ccc(Cl)nc3)cnn2c1	0.4	-5.3%[87.6 µM]	39.8µM*	172.0%[87.6 µM]
Oc1ccccc1CN1CCNc2cnc(-c3ccccc3)cc2C1	-22.2	-9.2%[87.6 µM]	?	-14.9%[87.6 µM]
CCN1CCN(CCNC(=O)C2CCN(S(=O)(=O)c3ccc4c(ccn4CC)c3)CC2)CC1	nt	nt	i	nt
C=CCn1c(C)cc(C(=O)COC(=O)c2csc(NCc3ccccc3)n2)c1C	nt	nt	i	nt
COc1ccccc1NC(=O)Cc1c[nH]c2ccccc12	nt	nt	i	nt
Cc1ccc2c(C(=O)Nc3ccc(F)cc3)cnn2c1	-0.5	-0.2%[87.6 µM]	?	109.2%[87.6 µM]
Cc1nc(CSCCC(=O)NCC(C)(C)N2CCOCC2)cs1	nt	nt	i	nt
CCc1noc(-c2ccn3c(CNC(=O)Cc4ccccc4Cl)nnc3c2)n1	25.1	1.6%	15.8µM*	2.4%
COc1ccc(N(CC(=O)Nc2c(C)n(C)n(-c3ccccc3)c2=O)S(C)(=O)=O)cc1Cl	nt	nt	i	nt
Cc1cc(C)n(CCC(=O)NCC2Cn3cccc3C(=O)N2Cc2ccccc2)n1 (stereo unspecified)	-4.9	-4.2%	i	9.0%
CCCNC(=O)C1(CCO)CCN(c2ncccn2)C1 (stereo unspecified)	1.8	10.0%	?	47.3%
O=C(NCC1CCN(c2cc(-c3ccccc3)[nH]n2)CC1)c1ccc[nH]c1=O	8.4	-6.0%	31.6µM*	3.2%
C[S+](=O)([O-])CCn1ncc2cc(OCc3cccc(-c4ccc(F)cc4)c3)ccc21	-3.0	-20.6%[87.6 µM]	35.5µM*	-5.9%[87.6 µM]
CCCc1noc(-c2cccn3c(CNC(=O)c4ccco4)nnc23)n1	-3.3	-13.4%	25.1µM*	-5.4%
COC[C@@H]1CCCN1Cc1cc2cc3c(cc2[nH]c1=O)OCO3	10.8	8.2%	28.2µM*	-7.2%
Clc1ccc(-c2nnc([C@H]3CCN(C4CCCCC4)C3)o2)cc1	-1.8	-11.6%[87.6 µM]	25.1µM*	19.5%[87.6 µM]
Cc1ccc(C(=O)NCc2nnc3cc(-c4nc(C5CC5)no4)ccn23)cc1C	13.4	-10.9%	28.2µM*	?
CN1CCC2(C1)CN(Cc1ccccc1)c1ccc(C(=O)NC3COC3)cc12 (stereo unspecified)	11.0	4.4%[87.6 µM]	39.8µM*	-4.2%[87.6 µM]
Cc1cc(C)c(CNC(=O)c2cc(-c3ccnn3C)cc3c2OCCN3C(C)C)c(=O)[nH]1	-16.0	-0.5%[87.6 µM]	35.5µM*	12.9%[87.6 µM]
CC1(COc2ccc(-c3nc(COc4ccccc4)no3)cn2)CCCNC1 (stereo unspecified)	19.2	-6.8%	?	93.9%
NC(=O)NCCC(=O)N1CCc2onc(-c3cccc4ccccc34)c2C1	-6.2	3.4%	25.1µM*	?
SMILES	IP6K1 inh	HEK293 viab	KDM5B inh	SNCA expr inhib
Cc1cccc2ncc(C(=O)N3CCC4(CCNC(=O)CC4)CC3)c(=O)n12	14.3	6.8%	22.4µM*	?
CCOc1ccccc1NC(=O)CC1C(=O)Nc2ccccc2N1C(=O)c1ccccc1 (stereo unspecified)	nt	nt	i	nt
O=C(c1cc(Br)cn2ccnc12)N1CCC(N2CCCCC2)CC1	-11.0	-3.0%	28.2µM*	-28.3%
O=C(CCc1ncc(-c2ccc(Cl)cc2)o1)N1CCCC(O)C1 (stereo unspecified)	nt	nt	i	nt
Cc1cc2c(-c3cccnc3)nc(-c3c(C)noc3C)cc2[nH]1	-14.6	-21.6%[87.6 µM]	28.2µM*	74.7%[87.6 µM]
Cc1noc([C@@H]2CN(Cc3ccncc3)C[C@H]2CO)n1	-12.5	2.7%	28.2µM*	-0.8%
Cn1ncc(CN2CCCC23CCN(c2ccc(C(F)(F)F)cn2)CC3)c1C1CC1	9.4	-10.7%	22.4µM*	6.9%
CCOc1cccc(-c2noc(-c3nnn4c3COC(c3cccc(OC)c3)C4)n2)c1 (stereo unspecified)	7.9	6.6%	25.1µM*	1.5%
CCOC(=O)C(C)Oc1ccc2c(=O)c(Oc3ccccc3)c(C)oc2c1 (stereo unspecified)	nt	nt	i	nt
Cc1ccc(-c2nnc([C@H]3CCN(C4CCC4)C3)o2)cc1	-2.3	1.7%[87.6 µM]	31.6µM*	104.7%[87.6 µM]
CN(C)C[C@@H]1CN(Cc2ccncc2)C[C@H]1N	1.7	-4.0%	17.8µM*	-7.9%
COc1ccc(NC(=O)c2cc(=O)c3ccc(C)cc3o2)c(OC)c1	nt	nt	i	nt
O=C(NCc1nnc2cc(-c3nc(C4CC4)no3)ccn12)c1ccoc1	-0.5	?	31.6µM*	-13.7%
O=C(NCc1nnc2cc(-c3nc(C4CC4)no3)ccn12)c1c(F)cccc1F	13.0	-2.2%	25.1µM*	-13.8%
Cn1cc(-c2cnc3[nH]cc(CC(=O)Nc4cccc(F)c4)c3c2)cn1	-16.4	-20.6%[87.6 µM]	28.2µM*	-8.3%[87.6 µM]
O=C(Cc1ccsc1)NCc1nnc2ccc(-c3ccc(Cl)cc3)nn12	40.9	-2.9%	25.1µM*	5.5%
COc1cc([C@H]2Oc3cc([C@H]4Oc5cc(O)cc(O)c5C(=O)[C@H]4O)ccc3O[C@H]2CO)ccc1O	nt	15.1%	nt	?
Cc1ccc(S(=O)(=O)c2nc(-c3cccs3)oc2SC(C)C)cc1	-6.3	1.6%	?	19.6%
CC(=O)N1CCC(C(=O)N2CCN3C(=O)c4cc(-c5ccc6c(c5)OCO6)ccc4NC(=O)[C@H]3C2)CC1	-0.6	8.7%	?	10.9%
CNc1cc(C(=O)N[C@H](c2cccs2)C2CC(O)C2)ccn1 (stereo partly specified)	0.0	8.4%	28.2µM*	34.7%
Cn1ccc2c(C(=O)N[C@H](c3cccs3)C3CC(O)C3)cccc21 (stereo partly specified)	0.0	5.9%	i	-3.2%
CCCCN(CCCC)C(=S)SCC(=O)n1c2ccccc2c2ccccc21	nt	nt	i	nt
O=c1c2c(CO)c(-c3ccccc3)nn2ccn1Cc1ccccc1Cl	3.9	6.6%	?	58.6%
